Here are results for 40 molecules from PubChem BioAssay (NCI).

About 79,000 compounds went through this panel and 15% of them were active in at least one assay; those are over-represented in the sample as a whole. Values without a mark were called inactive. The source made the active and inactive calls. Rule as the data show it: active = growth inhibition above about 70%; inactive = the rest. Where a SMILES comes first, the peptide text is derived from it. [ ]: non-standard residue; d: D form. The star is where a group is joined. mTyr = N[CH](Cc1cccc(O)c1)C(=O)O; Cbz = O=C(OCc1ccccc1)*; OBn = c1ccc(CO*)cc1

The nature of this assay: NCI Yeast Anticancer Drug Screen. Data for the mlh1 rad18 strain (AID 175). To be noted: S. cerevisiae mlh1 rad18 strain growth inhibition; at 50.0 µM; active compounds read high. An outline of the steps:
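Vehicle-treated cultures served as the reference for growth inhibition in a yeast strain carrying DNA damage repair alterations exposed to each compound.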
For the molecule `CC12CCC(c3sc(N)c(C#N)c31)C2(C)C` (stereo not given), the growth inhibition was 43.8%.

On to `O=C1/C(=C/c2cccc(F)c2)CCCc2ccccc21`, for which the growth inhibition is 72.7% (active).

Turning to `CC(=O)N[C@H]1CC[C@H]2[C@@H]3CCC4=CC(=O)CC[C@]4(C)[C@H]3CC[C@]12C`, the growth inhibition was 93.8% (active).

In the case of `C/C(=N/O)c1ccc2c(c1)C(=NO)c1cc(/C(C)=N/O)ccc1-2`, the growth inhibition is 91% (active).

Take `Cc1cccc(N2C(c3ccccc3)c3ccc(C)cc3NS2=O)c1` (stereo not given): the growth inhibition was 99.2% (active).

Turning to `[Pt].c1ccc(P(CCP(CCP(c2ccccc2)c2ccccc2)CCP(c2ccccc2)c2ccccc2)c2ccccc2)cc1`, the growth inhibition is 79% (active).

Turning to `Cc1cc(I)ccc1NC(=S)Nc1ccccc1F`, the growth inhibition was 90.7% (active).

For `FC(F)(F)c1ccccc1NC(=S)SCc1ccc(Cl)cc1`, the growth inhibition is 99.2% (active).

Regarding `COC(=O)C1(C)CC2C(C)(CCC3(C)C4=CC=C5C(=CC(=O)C(O)=C5C)C4(C)CCC23C)CC1O` (stereo not given), the growth inhibition was 85.8% (active).

Turning to `CC1CCC(=NNC(N)=O)CC1` (stereo not given), the growth inhibition was -19.2%.

As to `CCOC(=O)C(NS(=O)(=O)c1ccccc1)(C(F)(F)F)P(=O)(OCC(C)C)OCC(C)C` (stereo not given), the growth inhibition is 98% (active).

Regarding `O=[N+]([O-])c1ccc(/C=N/NC2=CS(=O)(=O)C=C2)cc1`, the growth inhibition was 1.1%.

As for `CC(C)c1ccc2c(c1)CCC1C(C)(CNC(=O)S)CCCC21C.[Zn+2]` (stereo not given), the growth inhibition is -10.6%.

With `Cc1ccc(N=Nc2sc(N)nc2C)cc1C`, the growth inhibition is 85.4% (active).

For `CC(C)(C)C1CCC2c3c([nH]c4ccccc34)C3C(=O)N(c4ccc(C(=O)O)cc4)C(=O)C3C2C1` (stereo not given), the growth inhibition was 98.8% (active).

On to `O=C(CBr)Nc1ccc(Cc2ccc(NC(=O)CBr)cc2)cc1`, for which the growth inhibition is 97.2% (active).

Regarding `O=c1[nH]c2c([N+](=O)[O-])cc(Cl)cc2nc1/C=C(\O)c1ccc(Cl)cc1`, the growth inhibition was 97.2% (active).

As to `CCOC(=O)C1=C(N)N(S(=O)(=O)c2ccc(C)cc2)CCC(C(=O)OC)=C1`, the growth inhibition was 56.1%.

With `CC(C)=CC(=O)OC(CCCc1ccccc1)c1ccc2c(c1)OCO2` (stereo not given), the growth inhibition is -8.25%.

For `OCCN(CCO)c1cc(/C=C/c2ccnc3ccccc23)nc2ccccc12`, the growth inhibition is 53.4%.

For `CCCCCCCCCCCC(=O)OCC1CO1` (stereo not given), the growth inhibition is -11.4%.

Take `CCCCCCCCCCCCCCCCCC1=NCCN1`: the growth inhibition was 99.2% (active).

Regarding `CC(=O)OCC1OC(OC2C=C(O[Si](C)(C)C)C[C@H]3C(=O)C=CC(=O)[C@@H]23)C(OC(C)=O)C(OC(C)=O)C1OC(C)=O` (stereo not given in full), the growth inhibition was 54.6%.

With `C[C@]12CC[C@H]3[C@@H](CCC4=CC(=O)CC[C@@]43C)[C@@H]1CC[C@@H]2C(=O)C=O`, the growth inhibition was 56.2%.

Take `CCCCCC(O)C(C)CO` (stereo not given): the growth inhibition is 14.4%.

Regarding `CC(=O)Oc1ccc(-c2ccccc2)cc1Br`, the growth inhibition is 98.1% (active).

Take `COC(=O)C(Cc1cccc(O)c1)NC(=O)C(CC(=O)OCc1ccccc1)NC(=O)OCc1ccccc1` (stereo not given) (Cbz-Asp(OBn)-[mTyr]-OMe; configuration not given here): the growth inhibition is 80.9% (active).

Consider `CCC(CO)Nc1nc2cc(Br)ccc2c2ccc(Br)cc12` (stereo not given), for which the growth inhibition is 95.8% (active).

With `Cc1cc(Br)ccc1NC(=O)/C=C/C(=O)O`, the growth inhibition was 1.25%.

With `CCO/C=C1N=C(/C=C/c2ccccc2Cl)OC/1=O`, the growth inhibition was 71.7% (active).

With `O=S(=O)(Nc1ccccc1C(F)(F)F)c1ccc(F)cc1`, the growth inhibition was 80.2% (active).

As to `N#CSCC(=O)c1ccc2ccccc2c1`, the growth inhibition was 91.3% (active).

Consider `O=[N+]([O-])/C(Cl)=C(\Nc1ccccc1)C(Cl)=C(Cl)Cl`, for which the growth inhibition is 85.1% (active).

Consider `C/C(=N/NC(=O)c1ccccc1S(N)(=O)=O)C(CN1CCCCC1)C(C1=C(O)C2C=CC=CC2OC1=O)c1ccccc1` (stereo not given), for which the growth inhibition was 88% (active).

As for `N#Cc1c([N+](=O)[O-])cc(C(F)(F)F)cc1[N+](=O)[O-]`, the growth inhibition is 99.3% (active).

Consider `CCCCCCCCCCCCO`, for which the growth inhibition was 76.4% (active).

In the case of `S=C(N/N=C/c1ccccn1)N1CC2CCC(CC2)C1`, the growth inhibition was 89.7% (active).

As for `ClC1(c2ccccc2)c2ccccc2-c2ccccc21`, the growth inhibition was 97.1% (active).

Take `Cc1ccc(SCC#CC#CCS(=O)c2ccc(C)cc2)cc1` (stereo not given): the growth inhibition is 97.6% (active).

For the molecule `CCCCCCCOc1ccc(C=O)cc1OC`, the growth inhibition is 33.8%.
